The text below walks through data of PubChem BioAssay AID2073 (Sanford-Burnham Center for Chemical Genomics, 2009).

Out of some 290,000 compounds screened, about 570 (0.2%) were called active. Not shown: some 1% with an inconclusive outcome. Rule as the data show it: active = inhibition mostly above about 51% (no sharp cut-off); inconclusive = no clear call, values can overlap the other calls; inactive = mostly below about 53%. The entries come from a sample that favours actives as a whole.

This assay has as its target Voltage-dependent N-type calcium channel subunit alpha-1B (Homo sapiens) (UniProt Q00975). Put plainly: disruptors of CaV2.2 binding to Mint1 – biochemical, HTRF (AID 2073). The following applies: HTRF protein-protein interaction, Mint1-CaV2.2, at 20 µM, stronger effect = higher value.
Setting [1] is: measured here: average of repeat tests.

Chain of Voltage-dependent N-type calcium channel subunit alpha-1B (Homo sapiens) (Q00975 whole entry, looked up): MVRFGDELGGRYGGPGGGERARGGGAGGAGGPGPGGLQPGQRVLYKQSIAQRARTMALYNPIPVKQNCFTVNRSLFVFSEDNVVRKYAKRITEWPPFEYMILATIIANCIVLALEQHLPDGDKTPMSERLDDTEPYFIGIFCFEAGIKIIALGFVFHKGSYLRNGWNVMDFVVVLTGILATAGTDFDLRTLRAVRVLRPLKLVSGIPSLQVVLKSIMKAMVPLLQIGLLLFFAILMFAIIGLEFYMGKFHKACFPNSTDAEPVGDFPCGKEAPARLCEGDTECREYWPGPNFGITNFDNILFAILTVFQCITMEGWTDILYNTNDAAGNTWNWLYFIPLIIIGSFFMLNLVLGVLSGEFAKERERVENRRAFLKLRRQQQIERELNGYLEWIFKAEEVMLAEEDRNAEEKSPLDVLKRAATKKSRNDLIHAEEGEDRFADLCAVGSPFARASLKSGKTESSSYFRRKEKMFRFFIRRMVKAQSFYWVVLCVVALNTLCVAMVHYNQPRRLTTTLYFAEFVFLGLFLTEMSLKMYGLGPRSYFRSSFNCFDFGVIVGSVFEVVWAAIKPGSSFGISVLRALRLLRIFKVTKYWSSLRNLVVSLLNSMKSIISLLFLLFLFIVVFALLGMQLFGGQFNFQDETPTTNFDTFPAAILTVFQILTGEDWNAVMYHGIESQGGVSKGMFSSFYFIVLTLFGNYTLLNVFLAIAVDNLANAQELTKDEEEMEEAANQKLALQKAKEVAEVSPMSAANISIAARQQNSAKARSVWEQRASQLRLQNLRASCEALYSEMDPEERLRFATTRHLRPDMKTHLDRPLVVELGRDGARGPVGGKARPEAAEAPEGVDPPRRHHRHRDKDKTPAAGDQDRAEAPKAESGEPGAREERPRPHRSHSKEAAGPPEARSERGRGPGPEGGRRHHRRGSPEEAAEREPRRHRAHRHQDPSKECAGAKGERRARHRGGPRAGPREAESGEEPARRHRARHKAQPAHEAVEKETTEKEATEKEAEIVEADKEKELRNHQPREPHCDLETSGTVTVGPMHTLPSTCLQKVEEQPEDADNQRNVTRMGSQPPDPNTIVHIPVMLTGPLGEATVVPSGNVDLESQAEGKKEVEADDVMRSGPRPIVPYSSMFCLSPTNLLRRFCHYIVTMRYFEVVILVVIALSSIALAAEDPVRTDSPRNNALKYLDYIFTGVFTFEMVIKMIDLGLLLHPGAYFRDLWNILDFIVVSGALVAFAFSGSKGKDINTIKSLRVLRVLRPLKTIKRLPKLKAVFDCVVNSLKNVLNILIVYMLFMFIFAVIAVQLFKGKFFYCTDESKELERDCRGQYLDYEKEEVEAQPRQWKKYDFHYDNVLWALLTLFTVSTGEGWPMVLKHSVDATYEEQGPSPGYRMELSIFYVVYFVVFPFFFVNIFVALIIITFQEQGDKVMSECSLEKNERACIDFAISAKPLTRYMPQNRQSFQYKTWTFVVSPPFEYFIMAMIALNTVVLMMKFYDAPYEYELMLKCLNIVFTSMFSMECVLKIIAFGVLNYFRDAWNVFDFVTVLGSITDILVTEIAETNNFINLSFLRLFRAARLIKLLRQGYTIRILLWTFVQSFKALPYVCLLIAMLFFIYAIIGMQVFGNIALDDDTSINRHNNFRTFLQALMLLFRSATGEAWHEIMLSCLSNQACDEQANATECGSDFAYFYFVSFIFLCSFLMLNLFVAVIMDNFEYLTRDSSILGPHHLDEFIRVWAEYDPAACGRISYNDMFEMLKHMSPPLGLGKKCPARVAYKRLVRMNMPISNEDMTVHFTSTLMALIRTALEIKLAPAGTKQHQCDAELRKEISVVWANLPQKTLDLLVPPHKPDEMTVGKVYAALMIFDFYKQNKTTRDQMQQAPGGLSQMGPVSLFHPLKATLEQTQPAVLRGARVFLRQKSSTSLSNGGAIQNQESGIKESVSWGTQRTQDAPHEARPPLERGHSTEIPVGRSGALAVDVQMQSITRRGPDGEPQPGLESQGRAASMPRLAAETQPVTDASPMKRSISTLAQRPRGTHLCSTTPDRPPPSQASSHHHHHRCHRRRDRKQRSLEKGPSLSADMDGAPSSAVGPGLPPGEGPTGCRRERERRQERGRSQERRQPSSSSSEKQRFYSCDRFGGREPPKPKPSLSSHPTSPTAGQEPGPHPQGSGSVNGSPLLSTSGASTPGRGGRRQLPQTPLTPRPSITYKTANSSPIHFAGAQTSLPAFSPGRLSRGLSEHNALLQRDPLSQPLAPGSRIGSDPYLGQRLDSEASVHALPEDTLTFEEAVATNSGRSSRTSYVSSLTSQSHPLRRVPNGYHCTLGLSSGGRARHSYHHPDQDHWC

Take `O=C(Nc1ccccc1C(=O)O)c1ccc2c(c1)C(=O)N(c1cccc([N+](=O)[O-])c1)C2=O`: the inhibition (usually the relative decrease from the control value, in per cent) is 11.2% (inactive).

Turning to `CCN(CC)C(=O)C(=O)Nc1ccc(OC)c(Cl)c1`, the inhibition was 1.5% (inactive).

Regarding `CCOc1cc(C2CC(=O)N3CN(C4CCCCC4)CSC3=C2C#N)ccc1O` (centres undefined), the inhibition was 62.4% (active).

`Cc1ccc(C(=O)N/C(=C\c2ccc(-c3cccc([N+](=O)[O-])c3)o2)C(=O)NCCCN2CCOCC2)cc1`: the inhibition was -1.4% (inactive).

As to `COc1ccc(-c2cc3c(=O)n(CC(=O)Nc4cccc(Cl)c4)ncn3n2)cc1`, the inhibition is 39.6% (inactive).

For the compound `Cn1nc(-c2ccccc2)cc1NC(=O)Nc1ccc(F)cc1`, the inhibition was -0.7% (inactive).

Regarding `CCOC(=O)c1ccc(N2C(=O)c3n[nH]c(-c4ccco4)c3C2c2cccc([N+](=O)[O-])c2)cc1` (centres undefined), the inhibition was 27.2% (inactive).

Regarding `Cc1c(C#N)c(O)[nH]c(=O)c1N=Nc1ccc(S(N)(=O)=O)cc1`, the inhibition was 1.4% (inactive).

As for `COc1ccc(/C=C(\NC(=O)/C=C/c2ccco2)C(=O)NCCc2nc3ccccc3[nH]2)cc1`, the inhibition was 52.5% (active).

Turning to `CCn1cc(CN2CCCC(C(=O)c3ccc(-c4ccccc4)c(F)c3)C2)cn1` (centres undefined), the inhibition was 6.5% (inactive).

For `COc1ccc(C(=O)/C=C/C(=O)N(CC(=O)NC2CCCCC2)Cc2ccc(F)cc2)c(O)c1`, the inhibition was 37.7% (inactive).

With `CC[N+](CC)(CC#Cc1ccccc1)CC(=O)c1ccc(Cl)cc1`, the inhibition was -0.1% (inactive).

In the case of `CCOC(=O)c1ccc(-n2cncn2)nc1`, the inhibition is -2.2% (inactive).

Regarding `O=C1N=C(N2CCCC2C(=O)O)S/C1=C\c1ccco1` (centres undefined), the inhibition is 95.1% (active).

Regarding `Cc1ccccc1NC1=C(Cl)C(=O)OC1NC(=O)c1ccccc1` (centres undefined), the inhibition is -0.5% (inactive).

Regarding `COc1cc(C2CC(=O)N3CN(Cc4ccco4)CSC3=C2C#N)ccc1OCc1ccccc1` (centres undefined), the inhibition is 84.8% (active).

`CCOC(=O)c1cc(NC(=O)CCC(=O)O)ccc1N1CCCCC1`: the inhibition was 19.3% (inactive).

As for `CS(=O)(=O)C1=NSC2=NC(=O)/C(=C\c3cccn3-c3ccc(Cl)cc3)C(=N)N21`, the inhibition was 24.5% (inactive).

With `Cc1ccc(NC(=O)c2nsc(Cl)c2Cl)cc1`, the inhibition was 18.9% (inactive).

As to `O=C(CSc1nc2c(c(=O)n1-c1ccc(Cl)cc1)SCC2)NCC1CCCO1` (centres undefined), the inhibition is -0.5% (inactive).

Take `Cc1cc(C)cc(NC(=S)Nc2cccc3cnccc23)c1`: the inhibition is 16.7% (inactive).

With `O=C(Cn1c(-c2ccco2)nc2ccccc21)N1CCCCC1`, the inhibition is -14.9% (inactive).

`Nc1c(C(=O)NCC2CCCO2)sc2nc3c(c(-c4ccco4)c12)CC/C3=C\c1ccco1` (centres undefined): the inhibition is 86.1% (active).

For the compound `NS(=O)(=O)c1ccc(NCc2c(F)cccc2Cl)cc1`, the inhibition is -1.1% (inactive).

On to `O=C(/C=C/c1ccccc1)N1CCN(S(=O)(=O)c2ccc(F)cc2)CC1`, for which the inhibition is -4.1% (inactive).

Turning to `COc1ccccc1CN(C)C(=O)c1cnc(C)cn1`, the inhibition is 5.7% (inactive).

In the case of `O=[N+]([O-])c1cc(Cl)ccc1N1CCCC1`, the inhibition is -1.5% (inactive).

Take `Cc1cc(-c2cc(C(=O)O)c3ccccc3n2)c(C)s1`: the inhibition was 9.2% (inactive).

In the case of `COc1cccc(C2CC(=O)N3CN(c4ccccc4F)CSC3=C2C#N)c1` (centres undefined), the inhibition was 75.5% (inactive). Moreover, the inhibition under setting [1] was determined as 31%.

On to `Cc1ccc(/C=C/C(=O)NCC2COc3ccccc3O2)o1` (centres undefined), for which the inhibition is 72.5% (active).

In the case of `O=C(/C=C/c1ccco1)Nc1nc(-c2ccccn2)cs1`, the inhibition is 54.1% (active).

With `O=C(COC(=O)CCC(=O)c1cccs1)NCc1ccco1`, the inhibition was 57.8% (active).

For `O=C(c1ccc(COc2ccc(F)cc2)o1)n1cc(Br)cn1`, the inhibition is 8% (inactive).

Consider `Cc1ccc2c(c1)N(CCCC(=O)NCc1ccc3c(c1)OCO3)C(=O)CO2`, for which the inhibition was 9.3% (inactive).

Turning to `CCOC(=O)c1ccc(N2C(=O)c3n[nH]c(C)c3C2c2ccco2)cc1` (centres undefined), the inhibition is -2.1% (inactive).

Take `N=C1S/C(=C\c2ccc(-c3ccccc3C(=O)O)o2)C(=O)N1c1ccc2c(c1)OCO2`: the inhibition is 17.7% (inactive).

Take `O=c1c2c3n(c(=O)nc2[nH]n1-c1ccccc1)CCCCC3`: the inhibition was 1.1% (inactive).

Turning to `CCc1nc(NCCN2CCOCC2)c(C#N)c2c1CCCC2`, the inhibition was 9.8% (inactive).

With `CC1=C(C(=O)O)N2C(=O)[C@@H](NC(=O)[C@H](N)c3ccccc3)[C@H]2SC1`, the inhibition is -20.5% (inactive).

With `CCN(CC)S(=O)(=O)c1ccc(C(=O)Nc2ccc3c(c2)OCO3)cc1`, the inhibition was 9.9% (inactive).

With `CN1CCN(S(=O)(=O)c2ccc(Cl)cc2)CC1`, the inhibition is 5.7% (inactive).

As for `CC(=O)C1(C)OC(N)=C(C#N)C(c2ccccc2)C1(C#N)C#N` (centres undefined), the inhibition is 48% (inactive).

For the compound `CC(=O)Nc1ccc2nsnc2c1`, the inhibition was 9% (inactive).

Take `CC(C)NC(=O)C1(S(=O)(=O)c2ccccc2)CC=CC1`: the inhibition was 4.8% (inactive).

With `O=C(OCc1nnc(-c2ccc(Cl)cc2)o1)c1ccncc1`, the inhibition is 7.7% (inactive).

For the compound `O=c1cnnc(Nc2cccc(C(F)(F)F)c2)[nH]1`, the inhibition is 2.4% (inactive).

Turning to `COc1ccccc1N1CCN(C(=O)C2CCN(C(=O)c3cccc(Cl)c3)CC2)CC1`, the inhibition is 6.4% (inactive).

For `Cc1ccc(N2C(=O)N3[C@H](c4ccc(F)cc4)[C@@H]4C(=O)N(C5CCCCC5)C(=O)[C@@H]4[C@]3(C)C2=O)cc1`, the inhibition was 3.5% (inactive).

On to `CSc1cccc(NC(=O)c2cc(S(=O)(=O)N3CCCC3)cn2C)c1`, for which the inhibition is 8.5% (inactive).

Take `COc1ccc(N2C(=O)NC(=O)C2=O)cc1`: the inhibition was -3.9% (inactive).

Turning to `N#Cc1cnc(NOCc2ccc(Cl)cc2)nc1`, the inhibition is 9.4% (inactive).

`Cc1cc2nc3c(=O)n(CCc4ccccc4)c(=O)[nH]c3nc2cc1N`: the inhibition was 36.3% (inactive).

As to `Cc1oc(-c2ccccc2Cl)nc1CS(=O)CC(=O)NCc1ccco1` (centres undefined), the inhibition is 19.1% (inactive).

For `O=[N+]([O-])c1cccc(CSc2nnc3ccccn23)c1`, the inhibition is 13.5% (inactive).

Turning to `CCCOc1cccc(C(=O)O)c1`, the inhibition was -5.1% (inactive).

On to `COC(=O)Nc1nc2ccc(-c3n[nH]c(=O)c4ccccc34)cc2[nH]1`, for which the inhibition was -0.4% (inactive).

With `COc1ccc(N2Cc3ccc(C(=O)N/N=C\c4ccc(O)cc4O)cc3C2)cc1`, the inhibition was 68.9% (inactive). Further, the inhibition under setting [1] was found to be 29.4%.

In the case of `O=C(CSc1nnc(SCc2ccccc2)s1)N/N=C/c1c[nH]c2ccccc12`, the inhibition was 44.7% (inactive).

As to `O=C(Nc1ccc(S(=O)(=O)Nc2nccs2)cc1)c1ccc(N2C(=O)c3ccccc3C2=O)cc1`, the inhibition was 58.8% (active).

Regarding `Cc1ccc(S(=O)(=O)n2c(=O)oc3ccccc32)cc1`, the inhibition is -5.8% (inactive).

Turning to `CCC(C)/C(C)=N/NC(=O)CSc1nc2ccccc2[nH]1` (centres undefined), the inhibition is -5.4% (inactive).

As for `O=C(CNC(=O)c1ccc(Cl)cc1)N/N=C/C=C/c1ccccc1`, the inhibition was 2.8% (inactive).

On to `O=[N+]([O-])c1ccccc1-c1ccc(/C=N/n2cnnc2)o1`, for which the inhibition was -7.6% (inactive).

Consider `COc1cc(/C=N/n2cnnc2)ccc1OC(=O)c1ccco1`, for which the inhibition was 1.6% (inactive).

`O=C(O)C1Nc2c(C(F)(F)F)ccc(Cl)c2C2C=CCC12` (centres undefined): the inhibition is 7.3% (inactive).

With `Cc1ccc(C(=O)NCCc2nnc3ccc(SCC(=O)Nc4c(C)cc(C)cc4C)nn23)cc1`, the inhibition is 8.7% (inactive).

`COc1ccc(CN2C(=O)Cc3c2nc(N)c2c(N)nc(N4CCCCC4)c(C#N)c32)cc1`: the inhibition is 24.2% (inactive).

As for `CCOC(=O)C1=C(Cc2ccc(F)cc2)C(=O)c2ccccc2C1=O`, the inhibition is 76% (inactive). In addition, under setting [1], the inhibition came out at 27.8%.

As to `COCC(=O)N(Cc1nc2sc(C)c(C)c2c(=O)[nH]1)C1CCCCC1`, the inhibition was 4.2% (inactive).

Turning to `Cc1c(CCO)c(=O)n2c([nH]c3ccccc32)c1C#N`, the inhibition was -2.7% (inactive).

Take `Cc1ccc2c(Cl)c(C(=O)NCC(c3ccco3)N3CCCC3)sc2c1` (centres undefined): the inhibition was 3% (inactive).

As for `O=C(COC(=O)/C=C/c1ccco1)NCc1ccccc1`, the inhibition is 13.7% (inactive).

Regarding `FC(F)(F)c1ccccc1NC1=NCCC1`, the inhibition is 0.7% (inactive).

On to `COc1ccc(-c2cc(-c3ccco3)[nH]c(=O)c2C#N)cc1OC`, for which the inhibition is 0.3% (inactive).

Regarding `CCc1nnc(N/N=C/c2c(Cl)cccc2Cl)n1N`, the inhibition was -7.9% (inactive).

As to `O=C(O)c1cc(NCc2cccs2)ccc1N1CCOCC1`, the inhibition is 9.9% (inactive).

With `N#C/C(=C\c1ccc(C(=O)O)cc1)c1nc2sc3c(c2c(=O)[nH]1)CCCC3`, the inhibition is 73.5% (active).

Consider `CCn1ncc(-c2ccnc3cc(C(=O)O)nn23)c1C`, for which the inhibition was 67.9% (active).

As for `NNC(=O)c1cc(O)c(O)c(O)c1`, the inhibition is 63.1% (active).

`CS(=O)(=O)Nc1cccc2[nH]ncc12`: the inhibition is 6.1% (inactive).

Take `Cc1ccc(N(C(=O)c2ccco2)C(C(=O)NC2CCCC2)c2cccnc2)cc1` (centres undefined): the inhibition is -0.3% (inactive).

`CCCN1C(=O)/C(=C\C=C2/Sc3ccccc3N2CCO)SC1=S`: the inhibition was 26.3% (inactive).

As for `CC(C)c1ccc(OCC(O)CN2CCCC2)cc1` (centres undefined), the inhibition is -4.2% (inactive).

Consider `O=C(Nc1nc(-c2cccnc2)cs1)c1ccc([N+](=O)[O-])cc1`, for which the inhibition was 19% (inactive).

Regarding `CN(CCN1CCc2ccccc2C1)Cc1nc(-c2ccc3c(c2)OCO3)no1`, the inhibition is 2.5% (inactive).

As to `Cc1cc(C)c(C#N)c(Nc2ccccc2Cl)n1`, the inhibition is 5.7% (inactive).

As for `Fc1ccc(Nc2nnc(C(F)(F)F)s2)cc1Cl`, the inhibition was 10.6% (inactive).

Regarding `COc1ccccc1NC(=O)C1=C(C)NC(=O)NC1c1ccccc1[N+](=O)[O-]` (centres undefined), the inhibition is 55.2% (active).

Take `O=C(COC(=O)c1cnccn1)Nc1ccc(Cl)cc1`: the inhibition was 3.8% (inactive).

For `CC(c1nnc(SCC(=O)Nc2cccnc2Cl)n1Cc1ccccc1)N(C)C` (centres undefined), the inhibition was 1% (inactive).

Regarding `N#CCCN1CCCN(CCC#N)CCN(CCC#N)CCCN(CCC#N)CC1`, the inhibition was -13.6% (inactive).

`CCN(CC)CCNC(=O)c1ccc(NC(=O)COc2ccccc2F)cc1`: the inhibition was -0.2% (inactive).

Take `Cc1ccc(C)c(NC(=O)CSc2nc3ccc(N4C(=O)c5ccccc5C4=O)cc3s2)c1`: the inhibition is -0.7% (inactive).

As to `COc1cc(/C=C(\C#N)c2nc(-c3cc4ccccc4oc3=O)cs2)ccc1O`, the inhibition is 23.3% (inactive).

For `COc1ccc(Cl)cc1NC(=O)c1ccc2c(SCC(=O)O)c3c(nc2c1)CCCC3`, the inhibition was 12.3% (inactive).

For the compound `c1ccc(Cc2nnc3sc(-c4cccnc4)nn23)cc1`, the inhibition is -12.8% (inactive).

As to `CN1CCN(c2ccccc2NC(=O)c2ccc3c(c2)OCCO3)CC1`, the inhibition was 8.9% (inactive).

As to `OCCN1CCN(c2ncnc3c2sc2nc(N4CCOCC4)c4c(c23)CCC4)CC1`, the inhibition is 3.4% (inactive).

Regarding `Cc1ccc(/C=C/C2=Cc3c(sc(NC(=O)CSc4n[nH]c(N)n4)c3C#N)C(C)(C)C2)o1`, the inhibition was 61.1% (active).

Take `O=C1CC(c2ccco2)Cc2nc(Nc3ccc(F)cc3)ncc21` (centres undefined): the inhibition was 6.4% (inactive).

In the case of `CCC(=O)N1CC2(C)CN(C(=O)CC)CC(C)(C1)C2`, the inhibition is -2.6% (inactive).
